# Results as given in PubChem BioAssay AID488922 (Johns Hopkins Ion Channel Center, 2010).
# About 3,800 (1.2%) of roughly 310,000 compounds were called active.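 Rule for the calls: active = ratio B-score over 3 SD below the library mean, with starting fluorescence within 5 SD of its mean; inactive = the rest, inconclusive results apart.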 Only a selection was taken, and actives are over-represented in it overall.
# Target: Potassium channel subfamily K member 9 (Homo sapiens) (UniProt Q9NPC2)
# Assay: KCNK9 potassium channel inhibitors, primary screen, HEK293 cells, thallium flux (AID 488922);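 for B-score: negative B-score means less thallium flux so channel inhibition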
# Conditions: HEK293 KCNK9, FluxOR thallium flux fluorescence, at 10 µM; active compounds read low
# Sequence of Potassium channel subfamily K member 9 (Homo sapiens) (Q9NPC2 whole entry, looked up): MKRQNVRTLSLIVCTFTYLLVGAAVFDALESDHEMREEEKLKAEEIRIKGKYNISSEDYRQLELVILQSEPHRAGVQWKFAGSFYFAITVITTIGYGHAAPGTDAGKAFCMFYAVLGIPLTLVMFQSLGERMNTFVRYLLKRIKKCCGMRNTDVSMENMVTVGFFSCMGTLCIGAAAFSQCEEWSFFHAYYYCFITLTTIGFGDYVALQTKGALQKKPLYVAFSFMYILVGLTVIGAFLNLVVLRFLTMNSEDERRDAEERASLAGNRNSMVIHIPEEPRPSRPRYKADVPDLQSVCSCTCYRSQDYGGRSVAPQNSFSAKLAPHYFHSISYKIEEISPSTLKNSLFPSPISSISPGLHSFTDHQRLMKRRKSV
row,Compound,B-score
1,Cc1nn(CC(=O)NCc2ccccn2)c(C)c1[N+](=O)[O-],inactive
2,COc1ccc(C2Nc3ccccc3C(=O)N2c2ccc(Cl)cc2)cc1Cn1cc([N+](=O)[O-])cn1 (stereo not drawn),-7.96 (active)
3,O=C(N/C(=C\c1ccc(O)cc1)C(=O)N1CCCCC1)c1ccccc1,inactive
4,CC(C)CC(COCc1ccc(Cl)cc1)N1CCN(C(=O)c2ccc(C(F)(F)F)cc2)CCC1=O (stereo not drawn),-8.19 (active)
5,O=C(/C=C/c1ccc([N+](=O)[O-])cc1)NCCSCc1ccco1,inactive
6,O=C1c2ccccc2C2=Nc3ccccc3SC(c3ccccc3F)C12 (stereo not drawn),-9.81 (active)
7,CCN(CC)C(=O)CN(c1cccc([N+](=O)[O-])c1)S(=O)(=O)c1ccccc1,inactive
8,O=C(Cc1ccccc1)NCc1ccc(F)cc1,inactive
9,COc1cc(C(O)c2nc3ccccc3n2C)cc(OC)c1OC (stereo not drawn),inactive
10,CCn1c(=O)n(CC)c2cc(N3CCCC3)c(NC(=O)c3ccccc3Br)cc21,inactive
11,O=C(NCCc1ccc(Cl)cc1)C1CCCN1C(=O)NCc1ccccc1 (stereo not drawn),inactive
12,CN1CCN(CC#CCC2(O)c3ccccc3-c3ccccc32)CC1,inactive
13,CC12CCC(C(=O)N(c3cccc(Cl)c3)C1=O)C2(C)C (stereo not drawn),inactive
14,O=C(CCl)NNc1nc(-c2ccccc2)c2cc(Cl)ccc2n1,inactive
15,S=c1nc2ccccc2c2nc(-c3cccnc3)[nH]n12,inactive
16,COc1ccc2c(c1)C(c1cccs1)=NNC(c1cccnc1)=N2,-13 (active)
17,Cc1ccnc(SCCn2c(N(C)Cc3ccccc3)nc3c2c(=O)n(C)c(=O)n3C)n1,inactive
18,O=C(Nn1cnnc1)c1cc(Cl)ccc1Cl,inactive
19,O=C(Nc1ccc(Cl)c(Cl)c1)N1CC=C(c2ccccc2)CC1,-8.34 (active)
20,CCOC(=O)Cc1cc(=O)[nH]c(=O)[nH]1,-8.45 (active)
21,Cc1cccc(NC(=O)c2sc3nc(N4CCOCC4)c4c(c3c2N)CCCC4)c1,inactive
22,Cc1cccc(C(=O)Nc2ccccc2N2CCN(c3ccc(F)cc3)CC2)c1,-9.31 (active)
23,COc1ccc(COC(=O)NC(C(=O)O)c2ccccc2)cc1 (stereo not drawn),inactive
24,CN(c1ccccc1)S(=O)(=O)c1cccc(NC(=O)Cc2c(F)cccc2Cl)c1,-15.5 (active)
25,O=C1c2ccccc2C(=O)C1c1ccccc1F,inactive
26,N/C(Cc1ccc([N+](=O)[O-])cc1)=N\OC(=O)COc1ccc2ccccc2c1,-7.84 (active)

row,Compound,B-score
1,CC(C)CN(C(=O)COC(=O)c1ccc2ccccc2c1)c1c(N)n(Cc2ccccc2)c(=O)[nH]c1=O,inactive
2,Cc1cc([N+](=O)[O-])ccc1NC1CCCC1,inactive
3,Cc1nn(Cc2ccccc2Cl)c(C)c1NC(=O)Cn1nc([N+](=O)[O-])c(Cl)c1C,inactive
4,O=C(COc1ccc(NC(=O)c2ccccc2[N+](=O)[O-])cc1)c1ccc(F)cc1,inactive
5,O=C(N/N=C/c1c[nH]c2ccccc12)c1cc2ccccc2o1,inactive
6,O=C1[C@H]2[C@@H](c3ccc(Cl)cc3)N3C(=O)N(c4cccc(F)c4)C(=O)[C@@]3(Cc3ccccc3)[C@H]2C(=O)N1C1CCCCC1,inactive
7,CCn1c(Cc2cccs2)nnc1SCC(=O)c1ccc(C)cc1,inactive
8,COc1ccc(-n2c(=O)[nH]c3cc(C(=O)NCCc4ccc(OC)c(OC)c4)ccc3c2=O)c(OC)c1,inactive
9,CCCCC(CC)CNC(=O)C(=O)C1C(=O)Nc2ccccc21 (stereo not drawn),inactive
10,CC(C)(C)OC(=O)NNc1c2ccccc2nc2ccccc12,inactive
11,COn1c(-c2ccc(Cl)cc2Cl)nc2ncccc21,inactive
12,CCCc1nc2c(c(=O)c3ccccc3n2C)c(=O)n1-c1cc(C)cc(C)c1,inactive
13,N#C/C=C/N1CCN(Cc2ccc3c(c2)OCO3)CC1,inactive
14,CCOCN(C(=O)Cn1c(C(C)O)nc2ccccc21)c1c(C)cccc1CC (stereo not drawn),inactive
15,COc1cc(Cl)c(C)cc1NC(=O)CSc1nnc(-c2cccnc2)n1Cc1ccco1,inactive
16,Cc1ccc(S(=O)(=O)/N=C(/NC(=S)Nc2c(C)n(C)n(-c3ccccc3)c2=O)c2ccccc2)cc1,inactive
17,CN(C)/C=C(\C#N)C(=O)c1cccnc1Oc1cccc(F)c1,inactive
18,O=C(c1cccc([N+](=O)[O-])c1)N1CCN(Cc2ccccc2)CC1,inactive
19,CC(C)(C)c1nnc(NC(=O)C2c3ccccc3Oc3ccccc32)s1,inactive
20,COC(=O)c1c(NC(=O)C(=O)N2CCCCC2)sc2c1CC(C)(C)OC2,inactive
21,CCNC(=S)N(CCc1c(C)[nH]c2ccc(C)cc12)Cc1ccco1,inactive
22,COc1cc(-c2n[nH]c(=S)n2Cc2ccccc2)cc(OC)c1OC,inactive
23,O=C(Nc1nonc1-c1ccc(Cl)cc1)c1ccco1,inactive
24,COC(=O)c1noc(C)c1-c1ccnn1C(=O)c1ccc(Cl)cc1,inactive
25,O=C(Nc1ccc2c(c1)OCCO2)c1ccoc1,inactive
26,C=CCn1c(SCc2ccc(C(=O)NCCO)cc2)nc2ccccc2c1=O,inactive

row,Compound,B-score
1,COc1cc(C(=O)Nc2oc(-c3ccccc3)c(-c3ccccc3)c2C#N)cc(OC)c1OC,-6.66 (active)
2,C/C=N/NC(=O)CCCC(=O)N/N=C/C,inactive
3,COc1cccc(NC(=O)c2ccc(Cn3cc([N+](=O)[O-])cn3)o2)c1,inactive
4,COc1ccc(NC(=O)c2sc3nc(C)nc(N4CCN(c5ccccn5)CC4)c3c2C)c(OC)c1,inactive
5,O=C(NN1C(=O)C2C3C=CC(O3)C2C1=O)c1ccccc1 (stereo not drawn),inactive
6,N#Cc1c(NC(=O)CCCN2C(=O)c3ccccc3C2=O)oc(-c2ccccc2)c1-c1ccccc1,inactive
7,Cc1cccc(NC(=O)CSc2nnc(CCCCCNC(=O)OC(C)(C)C)o2)c1C,inactive
8,O=C(Nc1ccc2c(c1)OCCO2)C(c1ccc(F)cc1)N1CCCCC1 (stereo not drawn),inactive
9,CCOc1ccc(NS(=O)(=O)c2ccc(C(=O)NC3CCN(Cc4ccccc4)CC3)cc2)cc1,inactive
10,COc1ccc(S(=O)(=O)NCCc2c[nH]c3ccccc23)cc1OC,inactive
11,COc1ccc2occ(C(=O)c3ccc(N=C(C)N(C)C)cc3)c2c1,inactive
12,Cc1csc(/N=C/N(C)C)c1C#N,inactive
13,O=C(Nc1ccccc1)N1CCN(C(=O)Nc2ccccc2)CC1,inactive
14,Cc1ccc(S(=O)(=O)N2CCC(C(=O)NCCC3=CCCCC3)CC2)cc1C,inactive
15,CCCc1nc2ccccc2c(=O)n1/N=C/c1ccc(O)c(O)c1,inactive
16,COc1ccc(OC)c(C(O)c2nc3ccccc3n2C)c1 (stereo not drawn),-7.74 (active)
17,COc1ccc(NC(=O)CN(C)CC(=O)Nc2cccc(C(F)(F)F)c2)cc1,-11.5 (active)
18,Cc1ccc(CNC(=O)C2(C(F)(F)F)C/C(=C\Cc3ccccc3)CCCO2)o1 (stereo not drawn),inactive
19,CC(C)C[C@@H](CO)N1CCN(Cc2ccc(O)cc2)CCC1=O,inactive
20,Cc1ccc(-n2ncc3c(Nc4cccc(C(=O)O)c4)ncnc32)cc1,inactive
21,Cc1ccc(C2CC(=O)NC(SCC(=O)OCc3ccccc3)=C2C#N)o1 (stereo not drawn),inactive
22,O=C(CSC1CC(=O)N(CCc2ccccc2)C1=O)Nc1ccc(Cl)cc1 (stereo not drawn),inactive
23,CCCCCCCCCCOC(=O)Cn1c(COc2ccc(C)cc2)[n+](C)c2ccccc21,-11.4 (active)
24,Nc1cc(C(F)(F)F)ccc1N1CCOCC1,inactive
25,O=C(NCc1ccccc1)c1onc(CSc2ccncc2)c1C(=O)NCc1ccccc1,inactive
26,O=C(CSc1ncnc2scc(-c3ccccc3)c12)NCc1ccc2c(c1)OCO2,-6.9 (active)

row,Compound,B-score
1,O=C(Nc1ccc(Br)c2cccnc12)c1ccc(Cn2cc([N+](=O)[O-])cn2)o1,-12.7 (active)
2,Cc1ccc(S(=O)(=O)c2c(COC(=O)c3cccc(Cl)c3)c(-c3ccccc3)nn2C)cc1,inactive
3,CCCCCCCC1(C)NC(=O)N(CC(=O)Nc2cc(C)on2)C1=O (stereo not drawn),inactive
4,CCc1ccccc1NC(=S)Nc1cc(OC)c(NC(=O)C(C)C)cc1OC,inactive
5,CC(C)C(=O)NC(=S)Nc1ccccc1F,inactive
6,NC(N)=Nc1nc(-c2ccccc2)c2cc(Cl)ccc2n1,-6.86 (active)
7,CCc1ccc(C(CNc2nc(C(F)(F)F)nc3ccccc23)N(C)C)cc1 (stereo not drawn),inactive
8,Cc1cc(C)n(-c2ccc(NC(=O)C3CCCCN3C(=O)c3cccs3)cc2)n1 (stereo not drawn),inactive
9,COc1cccc(CNCCc2c[nH]c3ccccc23)c1OCc1ccccc1F,-8.25 (active)
10,COc1ccc(C2=NN(c3ccccc3)C(c3cccs3)C2)cc1 (stereo not drawn),inactive
11,CCOC(=O)/C(=N\Nc1cc(Cl)ccc1Cl)N1CCN(C)CC1,inactive
12,CN(C)C(=O)c1ccc2c(c1)C1C3CCC(C3)C1C(c1ccccc1)N2 (stereo not drawn),inactive
13,CC(C)Cn1c(N)c(C(=O)COC(=O)CN2C(=O)C3CC=CCC3C2=O)c(=O)n(C)c1=O (stereo not drawn),inactive
14,CNC(=S)N1N=C(c2ccccc2)CC1c1ccc(Br)cc1 (stereo not drawn),inactive
15,CCc1ccc(-c2cc(C(=O)NN3CCN(C)CC3)c3ccccc3n2)cc1,inactive
16,COc1ccc(Nc2ncnc3ccc(Br)cc23)c(OC)c1,inactive
17,O=C(O)CSc1c2c(nc3cc(C(=O)Nc4cccc(C(F)(F)F)c4)ccc13)CCCC2,inactive
18,Cc1onc(-c2ccc(Cl)cc2)c1-c1ccnn1S(=O)(=O)c1ccc(Cl)cc1,-12.4 (active)
19,Cn1nc(C(F)(F)F)c2cc(C(=O)N3CCOCC3)sc21,inactive
20,CC(=O)Nc1ccc(S(=O)(=O)NC(C)C(=O)OCC(=O)NC2CCCC2)cc1 (stereo not drawn),inactive
21,Cc1ccc(Cn2cc(C(=O)NN)c(=O)c3ccc(F)cc32)cc1,inactive
22,Nc1c(-c2ccccc2)nnn1Cc1ccccc1,inactive
23,Cc1nc2ccccc2c(=O)n1NC(=O)c1ccc(Cl)c([N+](=O)[O-])c1,inactive
24,Cc1ccc(C(=O)OCC(=O)N2CC(C)CC(C)C2)cc1S(=O)(=O)N1CCCCC1 (stereo not drawn),inactive
25,FC(F)(F)c1cc(-c2ccco2)nc(NCc2ccc(Cl)cc2)n1,-8.22 (active)
